Assay results: the supplement of paper PMC11732987, “Enantioselective OTUD7B fragment discovery through chemoproteomics screening and high-throughput optimisation” (Communications Chemistry, 2025)

Tests used:
Assay in all cases: log2 ratio of Biotin-Ahx-Ub-VS probe labelling (fragment/DMSO); higher = less target engagement (more negative = stronger competition), active = hit call of the paper (q ≤ 0.05, log2 ratio ≤ -1)
Conditions in all cases: compound concentration: 200 uM; treatment time: 3 h
USP42 = target: T1, USP42 (UniProt Q9H9J4)
T1 sequence (whole entry): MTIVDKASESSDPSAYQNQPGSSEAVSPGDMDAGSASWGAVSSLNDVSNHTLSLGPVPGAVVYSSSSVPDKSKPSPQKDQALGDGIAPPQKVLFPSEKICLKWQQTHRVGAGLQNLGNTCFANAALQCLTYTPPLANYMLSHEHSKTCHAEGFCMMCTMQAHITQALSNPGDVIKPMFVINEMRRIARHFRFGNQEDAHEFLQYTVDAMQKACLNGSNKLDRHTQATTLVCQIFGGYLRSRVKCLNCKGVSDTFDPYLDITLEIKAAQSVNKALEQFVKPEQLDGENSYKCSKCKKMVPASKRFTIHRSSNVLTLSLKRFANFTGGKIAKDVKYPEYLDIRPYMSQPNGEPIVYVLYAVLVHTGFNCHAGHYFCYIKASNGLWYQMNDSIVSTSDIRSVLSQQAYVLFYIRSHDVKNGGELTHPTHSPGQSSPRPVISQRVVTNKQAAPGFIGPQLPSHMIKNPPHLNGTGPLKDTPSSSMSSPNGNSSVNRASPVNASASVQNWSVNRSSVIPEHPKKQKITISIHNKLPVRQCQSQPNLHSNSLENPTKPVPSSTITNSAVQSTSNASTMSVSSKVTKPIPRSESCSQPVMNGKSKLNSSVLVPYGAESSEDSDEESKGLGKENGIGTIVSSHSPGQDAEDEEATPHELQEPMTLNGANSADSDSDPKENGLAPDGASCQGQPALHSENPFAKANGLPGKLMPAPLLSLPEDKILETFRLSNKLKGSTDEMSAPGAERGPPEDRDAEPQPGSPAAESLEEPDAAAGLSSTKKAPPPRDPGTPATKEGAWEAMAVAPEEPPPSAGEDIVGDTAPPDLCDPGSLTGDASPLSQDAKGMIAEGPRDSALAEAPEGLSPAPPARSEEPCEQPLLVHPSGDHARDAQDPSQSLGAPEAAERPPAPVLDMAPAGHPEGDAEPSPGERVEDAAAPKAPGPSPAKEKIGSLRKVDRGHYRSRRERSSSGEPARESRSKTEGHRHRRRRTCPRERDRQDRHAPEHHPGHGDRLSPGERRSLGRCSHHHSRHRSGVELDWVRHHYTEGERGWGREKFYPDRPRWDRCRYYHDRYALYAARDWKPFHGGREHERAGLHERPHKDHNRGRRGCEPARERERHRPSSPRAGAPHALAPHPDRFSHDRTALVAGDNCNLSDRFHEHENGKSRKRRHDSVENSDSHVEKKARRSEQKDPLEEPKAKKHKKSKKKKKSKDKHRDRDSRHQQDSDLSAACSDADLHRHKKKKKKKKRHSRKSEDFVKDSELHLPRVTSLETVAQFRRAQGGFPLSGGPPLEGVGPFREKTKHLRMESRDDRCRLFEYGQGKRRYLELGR
In short: (§1)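 Triplicate samples of HEK293T lysate, 495 µg each, received fragment at 200 µM or vehicle for 3 h, followed by Biotin-Ahx-Ub-VS (0.5 µM final) for 1 h. After NeutrAvidin enrichment of labelled DUBs and LysC/trypsin digestion, peptides were run by diaPASEF LC-MS/MS. The values are average log2 fragment/vehicle ratios from global-median-normalised Spectronaut label-free quantities, tested by unpaired t-test on proteins having ≥2 unique peptides.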

USP46 = USP46 (UniProt P62068)
USP46, sequence (P62068 whole entry): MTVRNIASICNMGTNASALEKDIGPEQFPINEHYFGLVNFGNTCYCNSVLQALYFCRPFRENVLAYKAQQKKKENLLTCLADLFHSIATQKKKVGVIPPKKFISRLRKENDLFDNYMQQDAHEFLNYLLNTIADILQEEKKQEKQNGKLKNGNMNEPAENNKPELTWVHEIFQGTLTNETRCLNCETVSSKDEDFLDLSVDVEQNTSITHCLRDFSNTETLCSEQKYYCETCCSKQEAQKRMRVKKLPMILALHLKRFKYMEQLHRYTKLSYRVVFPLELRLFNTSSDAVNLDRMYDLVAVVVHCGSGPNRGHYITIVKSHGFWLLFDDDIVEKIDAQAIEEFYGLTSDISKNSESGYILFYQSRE
In short: as §1

USP47 = target: T2, USP47 (UniProt Q96K76)
T2 sequence (whole entry): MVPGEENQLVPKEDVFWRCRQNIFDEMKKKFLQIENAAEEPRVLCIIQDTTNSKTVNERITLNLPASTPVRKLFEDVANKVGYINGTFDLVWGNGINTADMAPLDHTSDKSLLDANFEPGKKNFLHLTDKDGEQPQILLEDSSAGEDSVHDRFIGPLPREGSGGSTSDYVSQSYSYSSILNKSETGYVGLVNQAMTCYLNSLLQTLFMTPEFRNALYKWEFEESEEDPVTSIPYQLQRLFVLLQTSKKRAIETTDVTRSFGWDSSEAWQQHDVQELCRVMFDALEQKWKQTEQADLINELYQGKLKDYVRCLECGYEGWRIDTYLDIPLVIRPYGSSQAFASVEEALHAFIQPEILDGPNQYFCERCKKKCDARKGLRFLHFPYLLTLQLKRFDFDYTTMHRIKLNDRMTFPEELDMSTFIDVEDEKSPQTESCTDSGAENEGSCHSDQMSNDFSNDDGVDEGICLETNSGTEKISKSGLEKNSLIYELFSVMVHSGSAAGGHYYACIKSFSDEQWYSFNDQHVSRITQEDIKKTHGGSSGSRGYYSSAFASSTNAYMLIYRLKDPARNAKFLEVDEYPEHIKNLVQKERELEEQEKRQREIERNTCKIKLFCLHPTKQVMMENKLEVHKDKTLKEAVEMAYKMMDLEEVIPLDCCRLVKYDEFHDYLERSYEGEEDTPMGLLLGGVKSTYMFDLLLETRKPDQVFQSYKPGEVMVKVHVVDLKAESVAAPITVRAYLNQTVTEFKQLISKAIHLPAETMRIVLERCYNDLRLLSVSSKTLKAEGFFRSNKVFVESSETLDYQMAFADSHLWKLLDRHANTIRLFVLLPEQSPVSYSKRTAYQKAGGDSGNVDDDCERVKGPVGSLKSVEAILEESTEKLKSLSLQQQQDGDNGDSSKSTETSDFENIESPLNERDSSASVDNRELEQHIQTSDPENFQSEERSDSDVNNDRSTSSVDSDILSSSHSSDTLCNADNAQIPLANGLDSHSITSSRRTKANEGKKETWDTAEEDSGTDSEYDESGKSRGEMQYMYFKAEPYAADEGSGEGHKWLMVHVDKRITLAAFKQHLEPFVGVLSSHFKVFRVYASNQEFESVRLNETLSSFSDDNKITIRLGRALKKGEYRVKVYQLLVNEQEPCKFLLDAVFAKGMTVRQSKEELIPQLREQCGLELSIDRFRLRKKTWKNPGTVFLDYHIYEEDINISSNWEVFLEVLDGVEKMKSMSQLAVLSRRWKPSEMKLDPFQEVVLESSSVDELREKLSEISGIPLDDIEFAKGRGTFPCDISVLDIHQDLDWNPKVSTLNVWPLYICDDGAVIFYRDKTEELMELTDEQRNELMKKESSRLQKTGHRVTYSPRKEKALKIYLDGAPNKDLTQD
In short: as §1

USP48 = target: T3, USP48 (UniProt Q86UV5)
T3 sequence (whole entry): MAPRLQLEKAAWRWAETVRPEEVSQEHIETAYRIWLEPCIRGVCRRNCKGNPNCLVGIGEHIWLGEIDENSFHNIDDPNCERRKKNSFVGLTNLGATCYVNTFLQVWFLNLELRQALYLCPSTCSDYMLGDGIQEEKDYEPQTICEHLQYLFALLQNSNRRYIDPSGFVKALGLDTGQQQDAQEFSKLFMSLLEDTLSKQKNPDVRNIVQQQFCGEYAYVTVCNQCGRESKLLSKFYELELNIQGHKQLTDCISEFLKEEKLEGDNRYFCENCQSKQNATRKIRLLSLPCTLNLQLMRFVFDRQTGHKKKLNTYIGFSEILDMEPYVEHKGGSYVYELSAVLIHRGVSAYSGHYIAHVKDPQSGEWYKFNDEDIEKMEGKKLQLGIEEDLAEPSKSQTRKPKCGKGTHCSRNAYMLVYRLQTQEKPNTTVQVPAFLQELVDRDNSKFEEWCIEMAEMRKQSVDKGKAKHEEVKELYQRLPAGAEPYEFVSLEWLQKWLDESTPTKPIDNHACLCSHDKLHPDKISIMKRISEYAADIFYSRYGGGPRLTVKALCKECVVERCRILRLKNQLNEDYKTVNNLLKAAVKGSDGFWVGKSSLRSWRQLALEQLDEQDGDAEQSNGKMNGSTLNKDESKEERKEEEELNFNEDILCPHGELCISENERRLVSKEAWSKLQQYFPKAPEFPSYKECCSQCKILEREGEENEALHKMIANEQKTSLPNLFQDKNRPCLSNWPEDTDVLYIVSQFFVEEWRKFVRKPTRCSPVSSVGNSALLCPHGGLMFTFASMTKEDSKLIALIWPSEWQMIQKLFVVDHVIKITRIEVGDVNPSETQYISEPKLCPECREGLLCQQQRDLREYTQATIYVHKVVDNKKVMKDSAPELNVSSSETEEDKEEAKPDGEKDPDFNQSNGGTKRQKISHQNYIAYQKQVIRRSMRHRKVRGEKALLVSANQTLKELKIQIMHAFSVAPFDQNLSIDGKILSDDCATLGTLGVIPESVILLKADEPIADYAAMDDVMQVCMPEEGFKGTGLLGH
In short: as §1

USP5 = target: T4, USP5 (UniProt P45974)
T4 sequence (whole entry): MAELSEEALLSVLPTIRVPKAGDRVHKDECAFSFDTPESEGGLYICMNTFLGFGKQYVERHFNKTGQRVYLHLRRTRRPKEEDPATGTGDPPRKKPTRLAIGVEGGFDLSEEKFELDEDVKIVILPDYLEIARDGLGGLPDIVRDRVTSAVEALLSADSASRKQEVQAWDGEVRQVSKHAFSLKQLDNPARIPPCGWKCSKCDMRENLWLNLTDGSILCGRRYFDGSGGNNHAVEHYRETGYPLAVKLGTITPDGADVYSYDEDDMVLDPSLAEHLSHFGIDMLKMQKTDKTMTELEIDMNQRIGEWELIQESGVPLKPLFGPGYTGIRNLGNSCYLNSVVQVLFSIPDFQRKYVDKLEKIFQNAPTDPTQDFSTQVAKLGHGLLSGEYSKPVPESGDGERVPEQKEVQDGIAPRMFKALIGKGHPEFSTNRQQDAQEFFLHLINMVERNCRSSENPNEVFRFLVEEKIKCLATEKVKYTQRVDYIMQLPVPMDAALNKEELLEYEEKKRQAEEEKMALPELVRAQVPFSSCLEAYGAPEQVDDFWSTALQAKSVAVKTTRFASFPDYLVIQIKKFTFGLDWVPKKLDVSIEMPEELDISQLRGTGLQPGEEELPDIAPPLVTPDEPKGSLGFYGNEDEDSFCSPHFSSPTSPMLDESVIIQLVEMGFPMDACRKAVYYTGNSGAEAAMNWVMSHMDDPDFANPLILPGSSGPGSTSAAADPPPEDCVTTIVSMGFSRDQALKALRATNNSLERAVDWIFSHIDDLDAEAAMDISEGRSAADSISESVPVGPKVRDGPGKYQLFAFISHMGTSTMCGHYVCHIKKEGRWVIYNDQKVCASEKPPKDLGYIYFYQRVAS
In short: as §1

USP54 = USP54 (UniProt Q70EL1)
USP54, sequence (Q70EL1 whole entry): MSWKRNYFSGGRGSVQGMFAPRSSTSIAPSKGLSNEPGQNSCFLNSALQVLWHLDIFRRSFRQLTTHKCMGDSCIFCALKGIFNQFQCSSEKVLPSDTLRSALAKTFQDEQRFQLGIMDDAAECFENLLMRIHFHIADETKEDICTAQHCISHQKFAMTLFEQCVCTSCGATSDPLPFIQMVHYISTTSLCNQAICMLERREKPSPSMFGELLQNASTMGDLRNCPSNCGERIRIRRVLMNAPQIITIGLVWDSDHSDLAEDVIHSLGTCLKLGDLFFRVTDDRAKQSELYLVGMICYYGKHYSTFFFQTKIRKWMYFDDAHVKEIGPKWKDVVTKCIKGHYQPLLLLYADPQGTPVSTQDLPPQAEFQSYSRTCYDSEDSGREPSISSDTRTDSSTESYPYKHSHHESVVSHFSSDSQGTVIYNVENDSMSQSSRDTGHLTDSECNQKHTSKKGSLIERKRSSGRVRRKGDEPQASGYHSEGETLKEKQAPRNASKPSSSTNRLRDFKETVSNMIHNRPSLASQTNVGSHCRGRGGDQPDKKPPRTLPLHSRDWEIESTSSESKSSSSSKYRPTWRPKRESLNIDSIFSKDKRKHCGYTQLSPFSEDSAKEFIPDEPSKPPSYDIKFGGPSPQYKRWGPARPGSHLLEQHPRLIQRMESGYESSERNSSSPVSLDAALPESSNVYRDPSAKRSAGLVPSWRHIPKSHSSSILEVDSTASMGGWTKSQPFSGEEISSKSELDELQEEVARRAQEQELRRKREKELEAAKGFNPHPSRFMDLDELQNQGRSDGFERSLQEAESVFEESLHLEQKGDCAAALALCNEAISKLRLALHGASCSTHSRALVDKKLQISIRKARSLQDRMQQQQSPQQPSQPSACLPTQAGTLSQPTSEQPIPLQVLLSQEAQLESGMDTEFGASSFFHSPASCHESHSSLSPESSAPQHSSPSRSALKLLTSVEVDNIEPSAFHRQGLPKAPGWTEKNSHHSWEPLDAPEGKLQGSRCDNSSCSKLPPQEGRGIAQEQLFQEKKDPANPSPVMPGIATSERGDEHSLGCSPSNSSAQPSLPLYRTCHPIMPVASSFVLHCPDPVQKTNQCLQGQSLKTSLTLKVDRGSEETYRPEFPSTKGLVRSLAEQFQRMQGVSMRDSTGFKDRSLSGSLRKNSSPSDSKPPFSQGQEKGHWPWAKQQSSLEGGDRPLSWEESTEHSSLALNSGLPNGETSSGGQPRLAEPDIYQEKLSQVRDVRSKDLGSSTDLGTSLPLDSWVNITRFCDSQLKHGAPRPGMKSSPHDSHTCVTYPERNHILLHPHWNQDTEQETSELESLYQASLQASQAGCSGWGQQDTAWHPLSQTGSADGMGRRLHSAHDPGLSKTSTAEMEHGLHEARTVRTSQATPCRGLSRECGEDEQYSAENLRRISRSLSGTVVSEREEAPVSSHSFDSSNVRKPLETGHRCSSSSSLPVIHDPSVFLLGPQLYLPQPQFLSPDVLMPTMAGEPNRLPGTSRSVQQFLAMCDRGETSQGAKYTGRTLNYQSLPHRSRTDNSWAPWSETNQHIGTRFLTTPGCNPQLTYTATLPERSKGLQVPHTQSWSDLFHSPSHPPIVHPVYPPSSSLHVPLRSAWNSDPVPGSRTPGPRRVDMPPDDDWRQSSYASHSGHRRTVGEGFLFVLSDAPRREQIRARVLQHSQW
In short: as §1

USP7 = USP7 (UniProt Q93009)
In short: as §1

USP8 = target: T5, USP8 (UniProt P40818)
T5 sequence (whole entry): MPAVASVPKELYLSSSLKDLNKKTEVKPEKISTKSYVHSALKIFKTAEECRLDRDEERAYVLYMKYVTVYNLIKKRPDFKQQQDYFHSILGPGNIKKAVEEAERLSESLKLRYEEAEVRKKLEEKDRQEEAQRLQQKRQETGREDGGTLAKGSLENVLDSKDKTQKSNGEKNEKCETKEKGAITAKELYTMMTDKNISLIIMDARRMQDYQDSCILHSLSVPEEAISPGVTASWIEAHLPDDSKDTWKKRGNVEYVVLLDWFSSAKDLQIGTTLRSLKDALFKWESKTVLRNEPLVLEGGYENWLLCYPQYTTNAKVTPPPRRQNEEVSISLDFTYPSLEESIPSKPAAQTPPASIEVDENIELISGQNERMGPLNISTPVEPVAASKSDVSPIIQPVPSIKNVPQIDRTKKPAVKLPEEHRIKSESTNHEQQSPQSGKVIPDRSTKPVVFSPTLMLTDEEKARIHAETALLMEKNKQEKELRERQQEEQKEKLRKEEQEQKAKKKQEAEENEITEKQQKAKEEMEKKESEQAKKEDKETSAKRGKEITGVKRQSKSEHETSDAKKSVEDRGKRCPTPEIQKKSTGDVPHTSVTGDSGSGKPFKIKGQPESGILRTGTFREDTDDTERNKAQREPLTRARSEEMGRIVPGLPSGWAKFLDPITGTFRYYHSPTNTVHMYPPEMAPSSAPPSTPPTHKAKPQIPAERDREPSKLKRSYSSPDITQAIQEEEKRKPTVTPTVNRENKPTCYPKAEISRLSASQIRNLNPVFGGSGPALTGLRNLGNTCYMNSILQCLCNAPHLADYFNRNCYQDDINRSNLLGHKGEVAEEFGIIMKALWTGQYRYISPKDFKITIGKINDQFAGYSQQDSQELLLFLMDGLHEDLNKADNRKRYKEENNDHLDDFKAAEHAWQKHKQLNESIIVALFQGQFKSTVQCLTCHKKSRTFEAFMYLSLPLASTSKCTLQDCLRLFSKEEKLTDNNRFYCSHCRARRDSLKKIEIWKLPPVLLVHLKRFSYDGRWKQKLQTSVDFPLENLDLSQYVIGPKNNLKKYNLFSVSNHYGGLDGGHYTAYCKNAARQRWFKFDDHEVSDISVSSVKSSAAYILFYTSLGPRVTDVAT
In short: as §1

USP9X = USP9X (UniProt Q93008)
USP9X, sequence (Q93008 whole entry): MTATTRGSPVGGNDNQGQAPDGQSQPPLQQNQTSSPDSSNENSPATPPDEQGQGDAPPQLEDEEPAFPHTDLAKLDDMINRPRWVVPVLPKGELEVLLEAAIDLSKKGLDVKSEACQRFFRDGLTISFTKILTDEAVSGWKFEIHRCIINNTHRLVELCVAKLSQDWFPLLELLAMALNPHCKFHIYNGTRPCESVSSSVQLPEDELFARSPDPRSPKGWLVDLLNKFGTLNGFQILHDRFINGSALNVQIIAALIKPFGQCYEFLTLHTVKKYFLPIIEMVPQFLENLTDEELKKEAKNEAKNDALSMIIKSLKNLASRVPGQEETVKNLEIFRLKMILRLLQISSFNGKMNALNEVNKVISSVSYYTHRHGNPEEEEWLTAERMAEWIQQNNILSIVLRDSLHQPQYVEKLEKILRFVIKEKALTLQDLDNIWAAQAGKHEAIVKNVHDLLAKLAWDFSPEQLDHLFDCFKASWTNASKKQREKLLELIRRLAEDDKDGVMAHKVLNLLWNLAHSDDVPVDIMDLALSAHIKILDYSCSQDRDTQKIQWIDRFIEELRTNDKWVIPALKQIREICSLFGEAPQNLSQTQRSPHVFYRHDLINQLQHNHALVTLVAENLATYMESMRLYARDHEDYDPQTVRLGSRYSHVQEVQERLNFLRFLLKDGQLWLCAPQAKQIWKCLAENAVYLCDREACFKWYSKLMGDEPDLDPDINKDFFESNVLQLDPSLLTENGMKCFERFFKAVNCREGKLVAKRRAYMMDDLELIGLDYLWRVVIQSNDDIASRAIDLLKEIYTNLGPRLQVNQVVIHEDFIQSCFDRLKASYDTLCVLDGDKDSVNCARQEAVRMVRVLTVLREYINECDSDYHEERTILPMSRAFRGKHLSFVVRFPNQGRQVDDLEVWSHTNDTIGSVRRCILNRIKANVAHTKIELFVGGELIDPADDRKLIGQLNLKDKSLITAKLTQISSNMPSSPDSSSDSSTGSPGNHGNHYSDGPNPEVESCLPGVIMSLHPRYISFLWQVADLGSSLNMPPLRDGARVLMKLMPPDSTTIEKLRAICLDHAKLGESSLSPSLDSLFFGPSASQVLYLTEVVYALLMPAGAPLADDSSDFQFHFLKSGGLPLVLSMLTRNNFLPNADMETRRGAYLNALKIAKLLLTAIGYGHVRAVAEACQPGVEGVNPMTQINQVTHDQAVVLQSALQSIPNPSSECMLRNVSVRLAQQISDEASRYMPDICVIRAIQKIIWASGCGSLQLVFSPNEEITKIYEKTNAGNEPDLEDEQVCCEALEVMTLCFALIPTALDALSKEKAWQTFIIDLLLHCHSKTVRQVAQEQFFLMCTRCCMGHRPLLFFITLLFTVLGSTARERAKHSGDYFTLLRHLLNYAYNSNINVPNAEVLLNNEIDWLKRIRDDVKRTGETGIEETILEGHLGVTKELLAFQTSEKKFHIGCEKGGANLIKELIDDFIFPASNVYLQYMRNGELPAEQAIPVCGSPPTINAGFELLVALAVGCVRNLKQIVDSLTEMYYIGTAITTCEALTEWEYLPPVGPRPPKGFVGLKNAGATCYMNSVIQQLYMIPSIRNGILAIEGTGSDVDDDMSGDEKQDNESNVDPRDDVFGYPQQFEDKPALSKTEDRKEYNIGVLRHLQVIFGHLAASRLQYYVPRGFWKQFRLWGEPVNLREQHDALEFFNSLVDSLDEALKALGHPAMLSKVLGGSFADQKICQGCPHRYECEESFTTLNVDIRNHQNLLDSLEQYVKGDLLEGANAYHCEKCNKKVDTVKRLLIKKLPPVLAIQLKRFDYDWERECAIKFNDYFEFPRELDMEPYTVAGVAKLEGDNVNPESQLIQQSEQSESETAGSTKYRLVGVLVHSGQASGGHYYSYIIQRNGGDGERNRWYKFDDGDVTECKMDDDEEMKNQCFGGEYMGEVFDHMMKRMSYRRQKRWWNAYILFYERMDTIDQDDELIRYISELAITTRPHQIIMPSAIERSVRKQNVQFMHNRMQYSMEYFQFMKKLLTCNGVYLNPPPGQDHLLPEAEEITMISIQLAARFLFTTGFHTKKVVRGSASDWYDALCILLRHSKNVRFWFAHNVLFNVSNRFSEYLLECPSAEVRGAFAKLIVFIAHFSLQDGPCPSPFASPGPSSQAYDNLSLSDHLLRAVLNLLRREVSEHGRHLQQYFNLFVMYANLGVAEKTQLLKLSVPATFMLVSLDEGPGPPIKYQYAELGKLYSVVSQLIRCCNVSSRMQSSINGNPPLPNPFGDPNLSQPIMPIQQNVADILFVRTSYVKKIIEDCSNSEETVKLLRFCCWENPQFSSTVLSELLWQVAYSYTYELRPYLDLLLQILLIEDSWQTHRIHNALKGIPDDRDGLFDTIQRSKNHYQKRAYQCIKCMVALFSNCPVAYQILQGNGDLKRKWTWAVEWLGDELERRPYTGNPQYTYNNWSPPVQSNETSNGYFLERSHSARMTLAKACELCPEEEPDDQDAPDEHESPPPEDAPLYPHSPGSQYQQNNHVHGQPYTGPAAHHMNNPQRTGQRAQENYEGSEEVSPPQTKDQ
In short: as §1

UniProt O00487 = target: UniProt O00487
UniProt O00487, sequence (O00487 whole entry): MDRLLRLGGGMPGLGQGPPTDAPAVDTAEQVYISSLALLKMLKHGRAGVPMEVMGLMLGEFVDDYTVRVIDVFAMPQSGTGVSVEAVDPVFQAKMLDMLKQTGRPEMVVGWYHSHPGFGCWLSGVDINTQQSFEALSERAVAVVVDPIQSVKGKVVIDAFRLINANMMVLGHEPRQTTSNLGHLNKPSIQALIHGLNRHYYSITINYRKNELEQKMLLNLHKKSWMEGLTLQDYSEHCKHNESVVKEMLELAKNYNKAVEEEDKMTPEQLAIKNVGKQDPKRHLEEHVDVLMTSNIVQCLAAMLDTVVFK
In short: as §1

Measured: log2 ratio of Biotin-Ahx-Ub-VS probe labelling

O=C(CCl)NCCc1cccc2ccccc12
inactive: USP42 0.608 | USP46 -0.0148 | USP47 0.102 | USP48 -0.131 | USP5 0.258 | USP54 -0.0844 | USP7 -0.217 | USP8 -0.118 | USP9X 0.0346 | UniProt O00487 0.00956
